Compounds without any hit were thinned out: in the full panel of roughly 79,000, 15% have a hit. The source made the active and inactive calls. Cut-off read from the data, not from the text of the source: active = growth inhibition above about 70%; inactive = the rest.
Assay: NCI Yeast Anticancer Drug Screen. Data for the rad14 strain (AID 159);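 note: 0% = growth of vehicle-treated control cultures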
Settings: S. cerevisiae rad14 strain growth inhibition, active compounds read high
Experimental: Growth inhibition of yeast strains with defined genetic alterations is measured as a screen for potential anti-cancer activity. Selected strains with alterations in DNA damage repair or cell cycle control were exposed to compounds and growth inhibition was measured relative to vehicle treated controls. The strain used in this assay is rad14

Measured: growth inhibition

N#C/C(=C\c1cccc(OCc2ccccc2)c1)c1ccc([N+](=O)[O-])cc1
inactive: at 1.2 µM -43% | at 3.7 µM -48% | at 11.0 µM -24% | at 33.0 µM -51% | at 100.0 µM -84%

O=C(CC(=O)n1nc(-c2ccccc2)c(N=Nc2ccccc2C(=O)O)c1-c1ccccc1)Nc1ccc(Cl)cc1
inactive: at 1.2 µM -1% | at 3.7 µM 2% | at 11.0 µM 3% | at 33.0 µM 3% | at 100.0 µM 29%

CC(C)[N+]([O-])(CCCNc1c2ccccc2nc2cccc([N+](=O)[O-])c12)C(C)C
active: at 3.7 µM 93% | at 11.0 µM 98% | at 33.0 µM 99% | at 100.0 µM 99%
inactive: at 1.2 µM 50%

CCCCCCCCCCC1CCC(=O)O1 (stereo not given)
inactive: at 1.2 µM 1% | at 3.7 µM 3% | at 11.0 µM 7% | at 33.0 µM 15%
active: at 100.0 µM 99%

N#Cc1c(N)[nH]c2ccc(Sc3ccccc3)cc12
active: at 33.0 µM 95% | at 100.0 µM 97%
inactive: at 1.2 µM 1% | at 3.7 µM 4% | at 11.0 µM 7%

Cc1cc(N=Nc2ccc(S(=O)(=O)[O-])cc2)cc(C(=O)[O-])c1[O-].NC1CCCCC1N.[Na+].[Pt+4]
active: at 11.0 µM 98% | at 33.0 µM 98% | at 100.0 µM 98%
inactive: at 1.2 µM -4% | at 3.7 µM 52%

CCN(CC)CC(O)c1ccc2ccc3ccccc3c2c1 (stereo not given)
active: at 100.0 µM 70%
inactive: at 1.2 µM 7% | at 3.7 µM 23% | at 11.0 µM 35% | at 33.0 µM 28%

CCC/C(Cl)=N\OC(=O)Nc1cccc(C(F)(F)F)c1
inactive: at 1.2 µM 12% | at 3.7 µM 14% | at 11.0 µM 16% | at 33.0 µM 23% | at 100.0 µM 20%
